Data on 53 compounds can be found in ChEMBL document CHEMBL4513216, “Probing the Open Global Health Chemical Diversity Library for Multistage-Active Starting Points for Next-Generation Antimalarials” (ACS Infect Dis, 2020).

SMILES strings stand for the structures. The whole screen tested about 69,000 compounds, of which about 8,600 (12%) showed an effect of 50% or more. What follows is part of a selection rich in strong results, with near analogues and random picks from the rest.

This assay relates to Plasmodium berghei. Kind of assay: Screen against P. berghei liver stage (PbLuc), transformed with Luciferase, at 10uM. The assay is classed as functional, HepG2. The conditions noted are these: tested at 10 uM.
Regarding `CCCN1CCC(CC(=O)NCCc2nc(C)cc(C)n2)CC1`, the INHIBITION is on record as -37.2%. The value for `CCC(C)(C)NC(=O)CN1C=Nc2ccccc2S1(=O)=O` was 19.6%; that for `COc1ccc(CNc2n[nH]c(C)n2)cc1` was 4.03%. The result for `CC[C@@H]1C[C@H](C(F)(F)F)n2nc(C3CCN(S(=O)(=O)CC)CC3)cc2N1` reads 46%; that for `CO[C@@H]1CN(c2ccccc2)S(=O)(=O)[C@@]12CCN(C)C2`, 32.1%; that for `COC(CNC(=O)NCc1c(C)cc(C)[nH]c1=O)c1ccccc1` (stereo not drawn), 36.1%. In the case of `COCCCN1CC2(CCCN(c3ncc(Cl)cc3F)C2)CCC1=O` (stereo not drawn), the INHIBITION was 37.7%. In the case of `COC(=O)C1CCCN1C(=O)c1cc(CC(C)C)no1` (stereo not drawn), the INHIBITION is -4.51%.

Consider `O=C(c1cc(C2CC2)on1)N1C[C@H]2CC[C@](O)(c3ccccc3F)[C@H]2C1`, for which the INHIBITION was determined as 53.45%. The result for `CN(Cc1nccs1)c1nc(-c2ccccn2)nc2c1CCNCC2` reads 13.7%; that for `CCCOc1ccc(CNC2CCCc3c2cnn3CC)cc1OC` (stereo not drawn), 52%; that for `O=C(CC1CCCC1)NCCS(=O)(=O)N1CCN(c2ncccn2)CC1`, -73.6%.

As for `CN(C)c1ccc(CN(CCCn2ccnc2)Cc2c[nH]cn2)cc1`, the INHIBITION was 80.2%.

For the compound `Cc1noc(-c2ccnc(Oc3ccc(CN4CCCC4)cc3F)c2)n1`, the INHIBITION was determined as 87.4%. The value for `CN(C)CCCn1ccnc1C1CCCN(c2ncc(Cl)cc2F)C1` (stereo not drawn) was 17.5%; that for `CCC(=O)Nc1ccc(C(C)NC(=O)COC)cc1` (stereo not drawn) was -68%. The result for `COc1cc(NCCCSc2nnc(C)s2)ncn1` reads 42.1%; that for `COc1cccc(NC(=O)Cn2cc(-c3ccccc3)ncc2=O)c1`, 28.2%; that for `Cc1ccc(CC(=O)NC(C)C(=O)N2CCS(=O)(=O)CC2)s1` (stereo not drawn), 76.2%. The result for `CN(C(=O)c1ccco1)c1nc2c(s1)CCCC2` reads -68.6%.

For the compound `Cc1cc(N2CCCCC2)nc(N(CCO)CCO)c1C#N`, the INHIBITION was found to be 31.8%.

In the case of `Cc1cc(S(C)(=O)=O)c(C)c(S(=O)(=O)NC2CCCC2)c1`, the INHIBITION was -1.28%. For `O=C(NCC(=O)N1CCCCC1)c1ccoc1`, the INHIBITION was 17.3%. The result for `O=C(C1CCOCC1)N1C[C@H]2CCC[C@@]2(COCc2ccccn2)C1` reads 53%; that for `c1ccc(-n2nnnc2CNCc2ccc3c(c2)OCCO3)cc1`, 34.9%; that for `Cc1noc(C)c1-c1cccc(C2CCCNC2)n1` (stereo not drawn), -57.4%. The value for `CC1Oc2ccc(S(=O)(=O)NCCCn3ccnc3)cc2NC1=O` (stereo not drawn) was 56.5%; that for `N#Cc1nc(COc2ccc3c(c2)OCO3)oc1NC1CCCCC1` was 72.1%.

For the compound `CCC(C(=O)N1CCN(S(=O)(=O)N2CCCC2)CC1)n1cccn1` (stereo not drawn), the INHIBITION was 13%. The value for `COc1c(C)cnc(CNC(=O)CCOCC(C)C)c1C` was -74%; that for `COc1ccc(C)cc1CN1CCN(Cc2nccn2C)CC1` was -190%; that for `Cc1cccc(NC2CCN(C(=O)Nc3ccc(F)c(F)c3)CC2)n1` was 67.4%. For the compound `Cc1ccc(CNc2ccccc2SCCC(N)=O)s1`, the INHIBITION worked out at 39.7%. The value for `Cc1ncc2c(n1)CN(CC(O)COc1ccc(C#N)cc1)CC2` (stereo not drawn) was -78%; that for `CCn1cc(CN2CCC(CNC(C)=O)CC2)cc1C#N` was 24.2%. Consider `CC1CN(CC(=O)NCc2ccccc2)CCN1Cc1nccn1C` (stereo not drawn), for which the INHIBITION was 22.93%. With `Cn1nccc1C(=O)N1Cc2ccccc2OC2(CCOCC2)C1`, the INHIBITION is on record as 29.2%. Regarding `COCC[C@]1(O)CCN(C(=O)C2CCN(C3CCCC3)CC2)C[C@H]1C`, the INHIBITION was 9.63%.

As to `CCc1nc(C2CCCN2CC(=O)NCCOc2ccccc2)no1` (stereo not drawn), the INHIBITION is on record as -2.95%. For `CC(C)CCC(=O)Nc1ccc2oc(=O)n(CCN(C)C)c2c1`, the INHIBITION was found to be -34.8%. As for `Cc1cnn(CC(=O)N2CCCN(c3ncccc3C#N)CC2)c1`, the INHIBITION came out at -14.7%. As for `N#Cc1cccc(N2CCCC(CO)(CCOc3ccccc3)C2)n1` (stereo not drawn), the INHIBITION is given as 25.7%.

For `CC(Cn1cccn1)NC(=O)c1cccs1` (stereo not drawn), the INHIBITION is reported as -40.2%.

Take `C[C@H]1CN(C(=O)c2cccnc2)C[C@@]12CCN(CCN1CCCC1)C2=O`: the INHIBITION came to 23.6%. The value for `Cc1ccc(CN2CC[C@@]3(O)CCN(S(=O)(=O)N(C)C)C[C@H]3C2)cc1C` was -4.95%; that for `O=C(NCCN1CCCC1)Nc1cc(C(=O)N2CCOCC2)ccc1Cl` was 67.5%.

Consider `CCn1nc(C)c(CCNC(=O)C2CCCN(CC(N)=O)C2)c1C` (stereo not drawn), for which the INHIBITION turned out to be 18.8%. The value for `CC(C(=O)NCCc1cccs1)N1CCC(n2ccnc2)CC1` (stereo not drawn) was 42.1%; that for `Cc1nn(C)c(C)c1C1COCCN1c1ncncc1Br` (stereo not drawn) was 57.7%; that for `O=C(NCCn1ccc(-c2ccccn2)n1)C1CCC1` was 14.3%. For `COc1cccc(CN2CCC3(CC2)CCN(c2ncc(C)cn2)C3)c1`, the INHIBITION stood at 65.9%. On to `Cc1ccc(C(=O)N2CCO[C@H]3[C@@H](OCc4ccccn4)CC[C@@H]32)o1`, for which the INHIBITION was 3.47%. Regarding `COc1cccc(C2CCCN2C(=O)NCCCn2cccn2)c1` (stereo not drawn), the INHIBITION was 45.7%.
